Results filed as inconclusive are left out. Activity calls are given as the source filed them. Unless noted, calls follow the shape of the dose curve; as a rule, active = well fitted curve in the direction sought with a large enough effect; inconclusive = small, poorly fitted or top-dose-only effect, or another doubt; inactive = no such curve, though single readings can be large; an effect the other way counts as inactive or inconclusive. Residues, ends and D or L forms follow the SMILES beside them. *: point of attachment. Cbz = O=C(OCc1ccccc1)*
Key:
[1] = molecular target: Cytochrome P450 2C19 (Homo sapiens) (UniProt P33261); assay: qHTS Assay for Inhibitors and Substrates of Cytochrome P450 2C19 (AID 899); conditions: recombinant CYP2C19, luciferin-H EGE luminescence; series mostly up to 57.1 µM; also: % is scaled to controls: 0 for no effect and ±100 for the full control effect; nearly all actives have a fitted effect of over 60% in size
How it was run: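 Luminescent read-out of luciferin formed from Luciferin-H EGE (10uM, equal to KM). Enzyme 5nM in 50mM KPO4; compound added, 10 min at 37C, then NADPH regenerating system for 60 min at 37C. Full inhibition defined by 57uM ketoconazole.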

[2] = qHTS Assay for Identification of Small Molecule Agonists for Thrombopoietin (TPO) Signaling Pathway (AID 917); conditions: TPO signaling pathway reporter cells, agonist qHTS, stimulated with TPO at its EC50; series mostly up to 38.5 µM; also: % is scaled to controls: 0 for no effect and ±100 for the full control effect
How it was run: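 Luciferase reporter (Glycoprotein IIb promoter) in IL-3-deprived Ba/F3 cells carrying human TPO receptor; compounds co-added with 26 pM TPO, incubated 24 h, 37 C. Steadylite luminescence measured after 10 min.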

[3] = molecular target: Muscarinic acetylcholine receptor M1 (Rattus norvegicus) (UniProt P08482); assay: qHTS Assay for Antagonists of Acetylcholine Muscarinic M1 Receptor: Kinetic Measurement of Intracellular Calcium Response (AID 943); conditions: M1-expressing cells, kinetic intracellular calcium fluorescence; series mostly up to 35.3 µM; also: nearly all actives have a fitted effect of over 75% in size; also: potency is read from the fitted curve at half-maximal effect
How it was run: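 Quantitative HTS in CHO-M1 (rat receptor) cells: 10 min compound exposure ahead of 100 nM carbachol, Fluo-4 fluorescence followed 4 min, value expressed as peak-to-basal ratio.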

[4] = molecular target: Muscarinic acetylcholine receptor M1 (Rattus norvegicus) (UniProt P08482); assay: qHTS Assay for Antagonists of Acetylcholine Muscarinic M1 Receptor: Measurement of IP-One Response (AID 944); conditions: CHO-M1 cells, IP-One HTRF, antagonist mode; series mostly up to 46.1 µM; also: nearly all actives have a fitted effect of over 75% in size
How it was run: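 Antagonism was measured as loss of carbachol-driven (EC80) IP1 accumulation in CHO cells carrying rat M1, using a homogeneous IP-One TR-FRET kit read at 620 and 665 nm.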

[5] = molecular target: Pyruvate kinase (Leishmania mexicana) (UniProt Q27686); assay: qHTS Validation Assay for Inhibitors of Leishmania Mexicana Pyruvate Kinase (AID 945);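 also: 0% = DMSO only neutral control wells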; conditions: purified L. mexicana pyruvate kinase, enzyme activity, E451W mutant enzyme; series mostly up to 57.5 µM
How it was run: (§1)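 Read-out: luminescence from PKLight stop/detection reagent, data normalized to DMSO. Reaction: 0.2 nM E451W LmPYK, 0.5 mM PEP, 0.1 mM ADP, pH 7.2, 1 h room temperature.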

[6] = molecular target: Pyruvate kinase PKM (Homo sapiens) (UniProt P14618); assay: qHTS Assay for Activators of Human Muscle Pyruvate Kinase (AID 954; active = well fitted curve in the direction sought with a large enough effect, not every such curve was filed as active;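 also: 0% = uninhibited enzyme and -100% = no enzyme or full thiadiazolimine inhibition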); conditions: purified human muscle pyruvate kinase, luciferase-coupled luminescence, 1 h; series mostly up to 57.5 µM
How it was run: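 PKM2, human, >95% pure, 0.1 nM; PEP 0.5 mM (Km), ADP 0.1 mM; 50 mM imidazole pH 7.2, 50 mM KCl, 0.01% Tween 20, 0.05% BSA; 1 h RT; luciferase luminescence readout.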

[7] = Confirmation and Secondary Assay for Modulators of Hemoglobin Beta Chain Splicing at IVS2 654 locus (AID 910); conditions: HeLa EGFP-654 splicing reporter, GFP fluorescence, 48 h; series mostly up to 46.1 µM;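 also: HeLa cells stably carrying EGFP split by mutant beta-globin IVS2-654 intron; % of control where 0% means no effect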
How it was run: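 HeLa cells stably expressing EGFP interrupted by β-globin IVS2-654 intron, seeded overnight in Opti-MEM/2% FCS, then treated 2 days at 37 °C. Restored splicing read as total peak GFP intensity per well by laser scanning cytometry (488 nm excitation, 500–520 nm emission); 500 nM antisense PNA as control.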

[8] = Confirmation and Secondary Assay for Modulators of Hemoglobin Beta Chain Splicing at IVS2 705 locus (AID 930); conditions: HeLa EGFP-705 splicing reporter, GFP fluorescence, 48 h; series mostly up to 46.1 µM;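 also: HeLa cells stably expressing the EGFP-705 splicing reporter; GFP fluorescence per well restored by corrected splicing of the IVS2-705 intron in EGFP; % of control where 0% means no effect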
How it was run: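 Secondary splice-site specificity test uses HeLa expressing CMV-driven EGFP interrupted by IVS2-705; cells were treated 2 days at 37C with 500 nM antisense PNA as positive control.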

[9] = qHTS Assay for Identification of Small Molecule Agonists for Hypoxia Response Element Signaling Pathway (AID 914; active = well fitted activation curve with a large enough effect in the signal ratio, with a control signal flat, not every such curve was filed as active; the % refers to the signal ratio; also: % of control where 0% means no effect); conditions: ME-180 (cervical carcinoma) HRE-bla reporter, beta-lactamase ratio, CoCl2, 17 h; activation: stronger effect = higher value
How it was run: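 qHTS titration; ME-180 HRE-bla cells; EC50 CoCl2 co-treatment, 17 h at 37 degrees Celsius; CCF4 dye, ex 405nm, em 460nm and 530nm; %Activity from ratio; AC50.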

[10] = molecular target: Pyruvate kinase (Leishmania mexicana) (UniProt Q27686); assay: qHTS Validation Assay for Activators of Leishmania Mexicana Pyruvate Kinase (AID 959); conditions: purified L. mexicana pyruvate kinase, enzyme activity; series mostly up to 57.5 µM
How it was run: as §1

Chain of Pyruvate kinase (Leishmania mexicana) (Q27686 2-499 E452W): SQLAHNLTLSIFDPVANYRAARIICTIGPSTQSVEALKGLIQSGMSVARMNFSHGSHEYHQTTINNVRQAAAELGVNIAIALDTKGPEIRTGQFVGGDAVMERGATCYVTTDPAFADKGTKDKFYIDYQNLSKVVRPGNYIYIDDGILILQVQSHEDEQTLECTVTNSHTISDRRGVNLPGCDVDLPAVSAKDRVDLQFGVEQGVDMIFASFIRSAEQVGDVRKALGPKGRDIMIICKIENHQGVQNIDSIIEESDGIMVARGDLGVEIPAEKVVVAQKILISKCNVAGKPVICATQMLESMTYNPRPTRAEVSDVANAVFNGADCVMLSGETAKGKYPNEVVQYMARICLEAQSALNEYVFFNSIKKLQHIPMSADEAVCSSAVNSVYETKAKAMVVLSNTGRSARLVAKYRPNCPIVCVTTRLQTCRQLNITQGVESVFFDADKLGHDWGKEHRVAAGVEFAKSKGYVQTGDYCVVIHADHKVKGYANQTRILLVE
Chain of Muscarinic acetylcholine receptor M1 (Rattus norvegicus) (P08482 whole entry, looked up): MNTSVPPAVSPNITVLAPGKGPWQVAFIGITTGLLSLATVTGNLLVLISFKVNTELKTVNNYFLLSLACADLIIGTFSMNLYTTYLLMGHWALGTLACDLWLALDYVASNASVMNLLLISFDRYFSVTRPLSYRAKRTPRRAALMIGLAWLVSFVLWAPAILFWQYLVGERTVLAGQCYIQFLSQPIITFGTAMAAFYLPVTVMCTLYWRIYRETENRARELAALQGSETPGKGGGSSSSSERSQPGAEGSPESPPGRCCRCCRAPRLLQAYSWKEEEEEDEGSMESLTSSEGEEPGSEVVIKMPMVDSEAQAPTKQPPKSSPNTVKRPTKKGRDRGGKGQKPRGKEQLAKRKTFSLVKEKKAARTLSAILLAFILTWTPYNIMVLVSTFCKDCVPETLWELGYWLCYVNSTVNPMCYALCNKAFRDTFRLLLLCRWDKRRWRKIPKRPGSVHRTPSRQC
Chain of Pyruvate kinase PKM (Homo sapiens) (P14618 whole entry, looked up): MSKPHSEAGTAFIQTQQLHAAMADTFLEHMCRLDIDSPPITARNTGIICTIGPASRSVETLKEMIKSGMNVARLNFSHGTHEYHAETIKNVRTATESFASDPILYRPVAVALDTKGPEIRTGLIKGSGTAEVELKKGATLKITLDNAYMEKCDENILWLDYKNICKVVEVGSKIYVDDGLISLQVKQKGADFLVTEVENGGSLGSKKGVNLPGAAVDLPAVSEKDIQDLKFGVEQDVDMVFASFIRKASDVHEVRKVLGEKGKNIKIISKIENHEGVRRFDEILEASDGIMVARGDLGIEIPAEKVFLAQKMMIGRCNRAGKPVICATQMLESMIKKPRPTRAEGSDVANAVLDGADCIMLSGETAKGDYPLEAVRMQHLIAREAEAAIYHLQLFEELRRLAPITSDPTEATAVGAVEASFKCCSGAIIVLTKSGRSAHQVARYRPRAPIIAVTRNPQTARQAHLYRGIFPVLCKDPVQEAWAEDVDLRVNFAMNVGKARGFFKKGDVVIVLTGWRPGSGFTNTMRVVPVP
Chain of Cytochrome P450 2C19 (Homo sapiens) (P33261 whole entry, looked up): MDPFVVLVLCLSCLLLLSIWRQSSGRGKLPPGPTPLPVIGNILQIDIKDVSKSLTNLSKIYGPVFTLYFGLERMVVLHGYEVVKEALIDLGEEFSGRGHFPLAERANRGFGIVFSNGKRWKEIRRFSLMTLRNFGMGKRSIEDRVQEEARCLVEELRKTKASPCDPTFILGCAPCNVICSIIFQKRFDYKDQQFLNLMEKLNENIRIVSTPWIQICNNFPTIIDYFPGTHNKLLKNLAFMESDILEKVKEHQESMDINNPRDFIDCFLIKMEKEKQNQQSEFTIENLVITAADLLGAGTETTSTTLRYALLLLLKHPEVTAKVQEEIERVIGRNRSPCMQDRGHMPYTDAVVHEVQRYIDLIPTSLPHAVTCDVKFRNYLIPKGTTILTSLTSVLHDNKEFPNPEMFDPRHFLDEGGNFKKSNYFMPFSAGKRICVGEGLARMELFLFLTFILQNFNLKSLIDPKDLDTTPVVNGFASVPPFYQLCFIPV

O=c1[nH]c(=O)c2nc3ccccc3nc2[nH]1
inactive: Potency [1] | Potency [2] | Potency [3] | Potency [4] | Potency [5] | outcome [6]

NC1CONC1=O (stereo not given)
inactive: Potency [7] | outcome [8]

N[C@@H](Cc1ccc(O)c(I)c1)C(=O)O
inactive: Potency [2] | Potency [3] | Potency [4] | Potency [5] | outcome [6]

Nc1ccc(N2C(=O)c3ccccc3C2=O)c(Cl)c1
inactive: activation [9] -21.1% | Potency [2] | Potency [4] | Potency [5] | outcome [6]

CCCCCCCCCCC/C=C\C(C)(C)/C=C\CCCC(=O)O
inactive: Potency [2] | Potency [3] | Potency [4] | Potency [5] | outcome [6]

CCCc1c(OCCCOc2ccc(OCC(=O)O)cc2)ccc(C(C)=O)c1O
inactive: Potency [2] | Potency [4] | Potency [5] | outcome [6]

Cc1cc2c(cc1Cl)N(C(=O)Nc1ccnc3ccccc13)CC2
inactive: Potency [2] | Potency [3] | Potency [4] | Potency [5] | outcome [6]

CC(N)=O
inactive: Potency [2] | Potency [3] | Potency [4] | Potency [5] | outcome [6]

CCCn1c(=O)c2[nH]c(-c3ccc(S(=O)(=O)O)cc3)nc2n(CCC)c1=O
inactive: Potency [2] | Potency [3] | Potency [4] | Potency [5] | outcome [6]

NC(N)=[N+]1CCc2ccccc2C1
inactive: Potency [2] | Potency [3] | Potency [5] | outcome [6]

NC(=O)CNCCC(c1ccccc1)c1ccccc1
inactive: Potency [2] | Potency [3] | Potency [5] | outcome [6]

Oc1ccc(Cn2cc[nH]c2=S)cc1
inactive: Potency [2] | Potency [3] | Potency [4] | Potency [5] | outcome [6]

COc1cc(/C=C(\C#N)C(=O)c2ccc(O)c(O)c2)cc(I)c1O
active: Potency [10] 15.8 µM
inactive: Potency [2] | Potency [3] | Potency [5] | outcome [6]

N#C/C(=C\c1ccc(O)c(O)c1)C(=O)NCCCNC(=O)/C(C#N)=C/c1ccc(O)c(O)c1
inactive: Potency [2] | Potency [3] | outcome [6]

O=C(OCCN1CCOCC1)C1(c2ccccc2)CCCCC1
inactive: Potency [2] | Potency [5] | outcome [6]
active: Potency [3] 2 µM

N[C@@H](Cc1c[nH]c2ccccc12)C(=O)O
inactive: Potency [2] | Potency [3] | Potency [4] | Potency [5] | outcome [6]

COC(=O)[C@H](NC(=O)c1cc(-c2ccccc2)nc2ccccc12)c1ccccc1
inactive: Potency [2] | Potency [4] | Potency [5] | outcome [6]

CC(C)[C@H](NC(=O)OCc1ccccc1)C(=O)N[C@H](C=O)Cc1ccccc1 (Cbz-Val-Phe-aldehyde)
inactive: Potency [2] | Potency [3] | Potency [5] | outcome [6]

COc1cc(CNC(=O)CCCCCCC(C)C)ccc1O
inactive: Potency [2] | Potency [3] | Potency [4] | Potency [5] | outcome [6]

— PubChem BioAssay (NCATS)
